Screening results: PubChem BioAssay, National Center for Advancing Translational Sciences (NCATS)
D1 PAM – Potentiators of Human D1 Dopamine Receptor: qHTS; HEK293 TREx D1 cells, calcium flux, dopamine EC20 potentiation; potentiation, % at 10 µM; hit rate 0.036% among 360,000; in the data active means potentiation above about 30%; further: 0% is about no effect
Target sequence (P21728 whole entry, looked up): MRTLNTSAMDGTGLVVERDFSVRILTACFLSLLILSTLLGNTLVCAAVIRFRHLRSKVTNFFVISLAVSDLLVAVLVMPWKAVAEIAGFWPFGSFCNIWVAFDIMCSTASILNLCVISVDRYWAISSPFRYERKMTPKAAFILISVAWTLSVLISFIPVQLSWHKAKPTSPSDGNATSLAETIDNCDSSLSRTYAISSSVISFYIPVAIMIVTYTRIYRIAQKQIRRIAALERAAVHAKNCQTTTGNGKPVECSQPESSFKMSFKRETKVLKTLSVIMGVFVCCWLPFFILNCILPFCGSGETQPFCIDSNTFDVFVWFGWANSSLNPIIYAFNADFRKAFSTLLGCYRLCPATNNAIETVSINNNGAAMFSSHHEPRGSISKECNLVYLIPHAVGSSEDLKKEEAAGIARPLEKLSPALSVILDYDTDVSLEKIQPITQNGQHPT
TRPV1 agonist – HTS Assay for Compounds that Act as Agonists of the Vanilloid Receptor 1. TRPV1-expressing cells, Fluo-8 calcium influx, agonist mode. activation, % at 8.33 µM. hit rate 0.19% among 320,000; in the data active means activation above about 80%; inconclusive means between about 30% and that limit; further: 0% is about no effect
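Cells expressing TRPV1 were dye-loaded with Fluo-8 and read kinetically: 10 s baseline, 3 min after compound (agonist portion), then 2 min after EC20 capsaicin (allosteric enhancer portion). Calcium-bound dye fluorescence at 480/520 nm.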
TRPV1 potentiator – HTS Assay for Compounds that Act as Potentiators of the Vanilloid Receptor 1 | TRPV1-expressing cells, Fluo-8 calcium influx, capsaicin EC20 potentiation | AID 540277, 2011 | Transient receptor potential cation channel subfamily V member 1 (Homo sapiens), Q8NER1 | potentiation, % at 8.33 µM | hit rate 0.02% among 320,000; in the data active means potentiation above about 80%; inconclusive means between about 30% and that limit; further: 0% is about no effect
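Fluo-8 calcium influx in TRPV1-expressing cells, kinetic read (ex 480/em 520 nm). Compound added and read 3 min for agonist activity, followed by capsaicin at EC20 final and 2 min further read for enhancement.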
D1 antagonist – Antagonist of Human D 1 Dopamine Receptor: qHTS; D(1A) dopamine receptor (Homo sapiens), P21728; HEK293 TREx D1 cells, calcium flux, dopamine EC80; active compounds read low; activity change, negative = inhibition, % at 10 µM; hit rate 3.2% among 360,000; in the data active means activity change below about -30%; further: on the % scale 0 is the no-effect control and ±100 the full control effect
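Tetracycline-induced HEK293 Trex D1 cells, force-coupled to calcium, dye-loaded; compounds added and read 180 s, then EC80 dopamine added and calcium flux tracked kinetically another 180 s.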
D1 ag – Allosteric Agonists of the Human D1 Dopamine Receptor: qHTS; activation, % at 2 µM; HEK293 T-REx D1 cells, calcium flux, agonist mode; D(1A) dopamine receptor (Homo sapiens), P21728; hit rate 1% among 360,000; in the data active means activation above about 30%; further: 0% is about no effect
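Inducible HEK293 T-REx D1 cells, force-coupled to calcium signalling, were plated at 4000 cells/well with tetracycline and held overnight at 30 C. After no-wash calcium dye loading, compound-evoked calcium rise over 180 s flagged agonists.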
An asterisk follows results filed as active; ! = not confirmed by another sample. An excerpt weighted towards active compounds, which were near 4.2% of everything screened.

For CC(C)(C)c1ccc(OCC(=O)Nc2ccc(S(=O)(=O)Nc3ncccn3)cc2)cc1 the results were D1 PAM 1, D1 antagonist 3 and D1 ag 2.
COc1cc(OC)cc(-c2cc3nc(C)c(CCC(=O)NC(C)CCc4ccco4)c(C)n3n2)c1 (stereo unspecified) was read as D1 PAM -4, TRPV1 agonist -9, TRPV1 potentiator -1, D1 antagonist -1 and D1 ag 0.
`CC(C)CCn1cnc2c1c(=O)[nH]c(=O)n2Cc1ccccc1` gave D1 PAM 0, TRPV1 agonist 1, TRPV1 potentiator 1, D1 antagonist 10 and D1 ag 2.
CC(C)c1ccc(Nc2ncnc3onc(-c4ccc(F)cc4)c23)cc1 was read as D1 PAM -4, D1 antagonist 14 and D1 ag 2.
`OCC1(Cc2cccc(C(F)(F)F)c2)CCN(Cc2cc(F)cc(F)c2)CC1` gave D1 PAM 5, TRPV1 agonist 29, TRPV1 potentiator -13, D1 antagonist 8 and D1 ag 0.
`CCCc1c(C(=O)N/N=C/c2cccs2)nnn1-c1nonc1N` gave D1 PAM 5, TRPV1 agonist 29, TRPV1 potentiator -13, D1 antagonist 10 and D1 ag 31*.
For O=C(COC(=O)c1ccc(O)cc1O)Nc1ccc2ccccc2c1 the results were D1 PAM -3, TRPV1 agonist 2, TRPV1 potentiator 4, D1 antagonist -37* and D1 ag 5.
Screening Clc1cc(Br)ccc1OCCCNCc1ccccc1 returned D1 PAM -6, TRPV1 agonist 10, TRPV1 potentiator 1, D1 antagonist 6 and D1 ag 55*.
`Cc1ccc(CNCc2cc(Cl)ccc2O)cc1` gave D1 PAM 0, TRPV1 agonist 3, TRPV1 potentiator -3, D1 antagonist 2 and D1 ag 60*.
CCCCN(CC)CCCNC(=O)c1cn(CC)c2ccc(S(=O)(=O)N3CCOCC3)cc2c1=O was read as D1 PAM 0, D1 antagonist -5 and D1 ag 1.
`C/C(=N/NC(=O)c1ccccc1)C(=O)O` gave D1 PAM -1, TRPV1 agonist inconclusive, TRPV1 potentiator -9, D1 antagonist -31* and D1 ag 0.
Screening COc1c(/C=N/Nc2ccc([N+](=O)[O-])cc2[N+](=O)[O-])c(C)nn1-c1ccccc1 returned D1 PAM 0, TRPV1 agonist 0, TRPV1 potentiator 0, D1 antagonist -33* and D1 ag 0.
`COc1ccccc1NC(=O)c1nnn(Cc2ccccc2)c1NC(C)=O` gave D1 PAM 1, TRPV1 agonist -2, TRPV1 potentiator 13, D1 antagonist -48* and D1 ag 3.
For N#Cc1cccc(NC(=O)Cn2nc(Cc3ccncc3)c3ccccc3c2=O)c1 the results were D1 PAM 1, D1 antagonist 7 and D1 ag 1.
O=[N+]([O-])c1ccc(N=Cc2sc3ccccc3c2O)cc1 was read as D1 PAM -7, TRPV1 agonist 8, TRPV1 potentiator -8, D1 antagonist 7 and D1 ag 32*.
Screening CCN(CC)CCN(C(=O)c1ccc(C(=O)c2ccccc2)cc1)c1nc2cc3c(cc2s1)OCO3 returned D1 PAM 0, TRPV1 agonist 0, TRPV1 potentiator -2, D1 antagonist -10 and D1 ag 5.
`Cc1ccc(NC(=S)NCC2CCN(C(C)c3ccccc3)C2)cc1` (stereo unspecified) gave D1 PAM -9, TRPV1 agonist -2, TRPV1 potentiator 2, D1 antagonist -21 and D1 ag 5.
Screening Cc1ccc(NS(=O)(=O)c2ccc(C(=O)OCC(=O)Nc3cc(C)on3)cc2)cc1 returned D1 PAM 0, TRPV1 agonist -3, TRPV1 potentiator 26, D1 antagonist -6 and D1 ag 44*.
COc1ccc(C(=O)NNC(=O)c2ccc3ccccc3c2O)cc1 was read as D1 PAM -1, TRPV1 agonist 3, TRPV1 potentiator 12, D1 antagonist -2 and D1 ag 2.
`CCOc1ccc(NC(=O)CN(C)Cc2ccc3c(c2)OCO3)cc1S(=O)(=O)N1CCCC1` gave D1 PAM -6, TRPV1 agonist 10, TRPV1 potentiator -13, D1 antagonist -35* and D1 ag 0.
`COc1ccc(CN(C(=O)Cn2nnc(-c3ccc(C)o3)n2)C(C(=O)NCC2CCCO2)c2ccco2)cc1` (stereo unspecified) gave D1 PAM -6, TRPV1 agonist 14, TRPV1 potentiator -4, D1 antagonist -42* and D1 ag 0.
Screening Cc1ccc(CONC(=O)c2cccc([N+](=O)[O-])c2)cc1 returned D1 PAM -10, TRPV1 agonist inconclusive, TRPV1 potentiator -17, D1 antagonist -4 and D1 ag 0.
`Cc1ccc(-n2ncc3c(NNC(=O)c4ccccc4C)ncnc32)cc1` gave D1 PAM 0, D1 antagonist -36* and D1 ag -2.
CCOc1ccc(-c2nonc2NC(=O)c2ccc(C)cc2)cc1OCC was read as D1 PAM 0, D1 antagonist 10 and D1 ag 2.
O=C(CCC1CCCN(C(=O)c2ccoc2)C1)NCc1ccc(F)c(F)c1 (stereo unspecified) was read as D1 PAM 0, TRPV1 agonist -2, TRPV1 potentiator 4, D1 antagonist 2 and D1 ag 2.
Screening O=C(c1ccc(OC2CCN(CCc3ccccc3)CC2)cc1)N1CCC(CO)CC1 returned D1 PAM -14, TRPV1 agonist 0, TRPV1 potentiator -5, D1 antagonist -44* and D1 ag 14.
`COc1ccc(-n2nnnc2C2CCN(S(=O)(=O)c3cccc(Cl)c3C)CC2)cc1` gave D1 PAM -2, D1 antagonist -3 and D1 ag 0.
COC(=O)c1ccccc1NC(=O)C1=C(C)C(=O)OC12CCCCCC2 was read as D1 PAM 5, D1 antagonist 11 and D1 ag 2.
`O=C(CSc1cn(CC(=O)N2CCOCC2)c2ccccc12)Nc1ccccc1C(F)(F)F` gave D1 PAM -3, D1 antagonist -2 and D1 ag 2.
`CCc1cccc(C)c1NC(=O)CSc1nnc(N)s1` gave D1 PAM 0, D1 antagonist 5 and D1 ag -1.
Screening COC(=O)c1cccc(CN2C(=O)SC(Nc3ccc(Cl)cc3)C2=O)c1 (stereo unspecified) returned D1 PAM -6, D1 antagonist -32* and D1 ag 1.
